In the supplement of paper PMC11732987, “Enantioselective OTUD7B fragment discovery through chemoproteomics screening and high-throughput optimisation” (Communications Chemistry, 2025):

Key:
Assay in all cases: log2 ratio of Biotin-Ahx-Ub-VS probe labelling (fragment/DMSO); higher = less target engagement (more negative = stronger competition), active = hit call of the paper (q ≤ 0.05, log2 ratio ≤ -1)
Conditions in all cases: compound concentration: 200 uM; treatment time: 3 h
[1] = target: USP34 (UniProt Q70CQ2)
Chain of USP34 (Q70CQ2 whole entry, the tested form may be a part): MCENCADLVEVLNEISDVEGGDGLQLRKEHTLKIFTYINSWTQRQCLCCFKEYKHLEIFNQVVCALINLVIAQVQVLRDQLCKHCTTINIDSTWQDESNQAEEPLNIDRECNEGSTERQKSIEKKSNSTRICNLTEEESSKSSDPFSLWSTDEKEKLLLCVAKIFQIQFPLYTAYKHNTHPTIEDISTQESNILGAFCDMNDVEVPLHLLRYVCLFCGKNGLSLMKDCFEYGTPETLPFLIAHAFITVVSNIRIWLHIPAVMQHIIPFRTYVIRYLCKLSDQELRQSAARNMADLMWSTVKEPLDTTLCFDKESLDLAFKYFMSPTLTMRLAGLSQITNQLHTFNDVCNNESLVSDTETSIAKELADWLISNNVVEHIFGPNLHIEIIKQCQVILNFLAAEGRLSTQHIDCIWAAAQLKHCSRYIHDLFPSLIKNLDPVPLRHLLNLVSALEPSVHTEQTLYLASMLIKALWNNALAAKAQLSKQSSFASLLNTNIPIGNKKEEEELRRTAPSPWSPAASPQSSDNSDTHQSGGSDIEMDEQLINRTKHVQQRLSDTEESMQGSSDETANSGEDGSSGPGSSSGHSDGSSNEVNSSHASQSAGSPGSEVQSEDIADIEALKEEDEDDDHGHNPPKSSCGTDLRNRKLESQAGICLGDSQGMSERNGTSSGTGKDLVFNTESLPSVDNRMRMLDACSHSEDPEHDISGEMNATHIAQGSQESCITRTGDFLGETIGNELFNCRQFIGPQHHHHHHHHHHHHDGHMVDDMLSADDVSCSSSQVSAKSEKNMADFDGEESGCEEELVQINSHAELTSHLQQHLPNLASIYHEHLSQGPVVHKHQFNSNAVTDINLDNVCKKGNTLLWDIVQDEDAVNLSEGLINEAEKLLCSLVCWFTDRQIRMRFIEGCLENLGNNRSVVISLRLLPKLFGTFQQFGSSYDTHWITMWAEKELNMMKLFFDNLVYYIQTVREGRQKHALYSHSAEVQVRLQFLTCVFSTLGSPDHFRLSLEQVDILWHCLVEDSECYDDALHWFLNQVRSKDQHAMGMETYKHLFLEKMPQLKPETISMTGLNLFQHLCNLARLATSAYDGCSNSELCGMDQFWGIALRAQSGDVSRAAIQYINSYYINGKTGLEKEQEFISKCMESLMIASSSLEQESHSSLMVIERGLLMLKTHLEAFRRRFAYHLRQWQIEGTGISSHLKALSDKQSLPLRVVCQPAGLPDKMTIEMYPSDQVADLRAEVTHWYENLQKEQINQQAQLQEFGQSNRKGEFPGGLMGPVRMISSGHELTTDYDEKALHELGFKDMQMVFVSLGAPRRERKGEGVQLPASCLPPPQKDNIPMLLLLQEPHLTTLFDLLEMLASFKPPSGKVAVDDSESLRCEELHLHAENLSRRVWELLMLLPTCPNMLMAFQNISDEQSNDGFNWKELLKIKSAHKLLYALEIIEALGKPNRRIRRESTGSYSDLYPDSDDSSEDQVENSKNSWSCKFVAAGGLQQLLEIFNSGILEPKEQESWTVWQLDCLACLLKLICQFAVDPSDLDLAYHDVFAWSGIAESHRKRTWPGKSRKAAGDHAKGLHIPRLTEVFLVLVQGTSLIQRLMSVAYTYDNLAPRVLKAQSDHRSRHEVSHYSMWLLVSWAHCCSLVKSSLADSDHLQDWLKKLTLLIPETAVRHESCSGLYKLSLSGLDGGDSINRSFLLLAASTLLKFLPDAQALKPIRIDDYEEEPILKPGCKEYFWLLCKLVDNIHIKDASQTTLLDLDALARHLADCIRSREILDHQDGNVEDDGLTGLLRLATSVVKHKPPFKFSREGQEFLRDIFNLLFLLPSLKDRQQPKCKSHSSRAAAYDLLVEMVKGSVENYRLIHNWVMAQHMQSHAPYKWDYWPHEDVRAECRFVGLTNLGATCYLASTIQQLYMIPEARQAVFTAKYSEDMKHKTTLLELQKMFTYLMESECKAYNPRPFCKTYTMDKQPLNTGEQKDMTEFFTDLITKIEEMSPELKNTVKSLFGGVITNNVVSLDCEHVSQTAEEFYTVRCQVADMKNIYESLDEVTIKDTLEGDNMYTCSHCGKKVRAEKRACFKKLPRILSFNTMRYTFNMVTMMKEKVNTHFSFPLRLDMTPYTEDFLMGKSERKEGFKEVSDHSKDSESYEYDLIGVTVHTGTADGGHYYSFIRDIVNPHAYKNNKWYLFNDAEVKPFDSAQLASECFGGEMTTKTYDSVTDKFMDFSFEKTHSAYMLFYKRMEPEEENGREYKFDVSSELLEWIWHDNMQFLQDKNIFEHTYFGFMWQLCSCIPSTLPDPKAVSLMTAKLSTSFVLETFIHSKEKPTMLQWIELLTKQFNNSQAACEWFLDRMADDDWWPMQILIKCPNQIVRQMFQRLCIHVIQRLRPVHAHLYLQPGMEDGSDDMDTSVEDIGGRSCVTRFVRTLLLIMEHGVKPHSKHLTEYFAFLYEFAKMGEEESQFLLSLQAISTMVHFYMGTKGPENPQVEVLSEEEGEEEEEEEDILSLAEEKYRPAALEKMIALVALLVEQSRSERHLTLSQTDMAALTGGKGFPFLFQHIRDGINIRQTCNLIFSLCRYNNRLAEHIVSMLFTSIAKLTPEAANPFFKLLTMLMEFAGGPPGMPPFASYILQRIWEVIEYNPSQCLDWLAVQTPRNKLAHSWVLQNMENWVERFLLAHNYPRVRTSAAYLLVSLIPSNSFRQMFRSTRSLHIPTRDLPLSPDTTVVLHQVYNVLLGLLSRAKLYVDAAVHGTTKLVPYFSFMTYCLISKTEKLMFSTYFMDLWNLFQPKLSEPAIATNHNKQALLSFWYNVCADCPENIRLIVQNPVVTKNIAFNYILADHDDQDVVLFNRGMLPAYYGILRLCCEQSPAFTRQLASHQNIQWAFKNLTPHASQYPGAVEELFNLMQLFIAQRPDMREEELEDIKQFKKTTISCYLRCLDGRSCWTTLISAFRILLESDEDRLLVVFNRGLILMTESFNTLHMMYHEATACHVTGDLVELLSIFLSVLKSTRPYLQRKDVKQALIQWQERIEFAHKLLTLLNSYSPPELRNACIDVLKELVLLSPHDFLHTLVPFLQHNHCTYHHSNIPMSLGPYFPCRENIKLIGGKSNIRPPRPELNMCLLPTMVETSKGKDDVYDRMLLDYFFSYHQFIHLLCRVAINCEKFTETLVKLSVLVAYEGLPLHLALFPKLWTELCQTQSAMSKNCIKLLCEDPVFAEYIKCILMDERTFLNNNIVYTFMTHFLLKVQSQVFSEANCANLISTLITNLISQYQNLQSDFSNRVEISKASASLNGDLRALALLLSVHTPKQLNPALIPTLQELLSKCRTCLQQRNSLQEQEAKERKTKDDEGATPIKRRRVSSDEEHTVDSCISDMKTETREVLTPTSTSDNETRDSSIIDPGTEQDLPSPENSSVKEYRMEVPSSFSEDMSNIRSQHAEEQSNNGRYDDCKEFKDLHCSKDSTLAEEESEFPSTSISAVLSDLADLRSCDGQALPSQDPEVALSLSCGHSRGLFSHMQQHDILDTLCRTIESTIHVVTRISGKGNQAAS
Procedure, shortened: (§1)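 Labelled DUBs from HEK293T lysate were NeutrAvidin-enriched, digested with LysC and trypsin, and run by diaPASEF LC-MS/MS. Before that, each 495 µg sample in Tris/CHAPS/IGEPAL buffer with protease inhibitors was treated in triplicate with fragment at 200 µM or vehicle for 3 h, then with Biotin-Ahx-Ub-VS at 0.5 µM final for 1 h. Values are average log2 ratios of fragment over vehicle by unpaired t-test, based on global-median-normalised Spectronaut label-free quantities from proteins with ≥2 unique peptides.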

[2] = target: T1, USP36 (UniProt Q9P275)
T1 sequence (whole entry): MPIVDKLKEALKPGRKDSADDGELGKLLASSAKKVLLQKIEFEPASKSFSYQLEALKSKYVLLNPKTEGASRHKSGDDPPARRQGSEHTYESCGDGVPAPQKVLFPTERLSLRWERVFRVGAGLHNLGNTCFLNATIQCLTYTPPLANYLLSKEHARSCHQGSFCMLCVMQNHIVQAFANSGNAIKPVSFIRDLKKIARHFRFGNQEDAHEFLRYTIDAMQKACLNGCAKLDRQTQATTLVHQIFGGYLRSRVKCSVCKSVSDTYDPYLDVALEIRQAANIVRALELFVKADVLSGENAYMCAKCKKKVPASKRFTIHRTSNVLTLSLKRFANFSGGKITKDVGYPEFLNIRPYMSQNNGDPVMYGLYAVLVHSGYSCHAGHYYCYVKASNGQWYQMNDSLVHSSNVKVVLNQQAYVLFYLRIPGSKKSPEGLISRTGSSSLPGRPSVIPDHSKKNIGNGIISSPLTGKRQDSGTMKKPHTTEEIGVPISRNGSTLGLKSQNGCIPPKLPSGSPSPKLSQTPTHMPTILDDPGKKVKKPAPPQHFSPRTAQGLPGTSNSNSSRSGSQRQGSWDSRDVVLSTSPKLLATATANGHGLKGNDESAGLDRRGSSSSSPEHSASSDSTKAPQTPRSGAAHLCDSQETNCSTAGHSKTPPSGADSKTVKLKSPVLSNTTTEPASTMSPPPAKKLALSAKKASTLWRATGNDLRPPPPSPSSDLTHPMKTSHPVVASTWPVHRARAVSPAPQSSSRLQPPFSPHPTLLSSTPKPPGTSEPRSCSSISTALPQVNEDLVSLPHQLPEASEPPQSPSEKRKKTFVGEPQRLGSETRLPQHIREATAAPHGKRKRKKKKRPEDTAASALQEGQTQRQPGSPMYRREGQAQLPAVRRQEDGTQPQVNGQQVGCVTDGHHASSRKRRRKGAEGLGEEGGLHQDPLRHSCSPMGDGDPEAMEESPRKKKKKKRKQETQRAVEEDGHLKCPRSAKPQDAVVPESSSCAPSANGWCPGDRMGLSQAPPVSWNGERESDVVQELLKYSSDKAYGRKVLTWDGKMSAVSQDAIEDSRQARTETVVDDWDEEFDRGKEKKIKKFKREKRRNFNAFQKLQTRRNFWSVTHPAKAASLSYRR
Procedure, shortened: as §1

[3] = target: T2, USP38 (UniProt Q8NB14)
T2 sequence (whole entry): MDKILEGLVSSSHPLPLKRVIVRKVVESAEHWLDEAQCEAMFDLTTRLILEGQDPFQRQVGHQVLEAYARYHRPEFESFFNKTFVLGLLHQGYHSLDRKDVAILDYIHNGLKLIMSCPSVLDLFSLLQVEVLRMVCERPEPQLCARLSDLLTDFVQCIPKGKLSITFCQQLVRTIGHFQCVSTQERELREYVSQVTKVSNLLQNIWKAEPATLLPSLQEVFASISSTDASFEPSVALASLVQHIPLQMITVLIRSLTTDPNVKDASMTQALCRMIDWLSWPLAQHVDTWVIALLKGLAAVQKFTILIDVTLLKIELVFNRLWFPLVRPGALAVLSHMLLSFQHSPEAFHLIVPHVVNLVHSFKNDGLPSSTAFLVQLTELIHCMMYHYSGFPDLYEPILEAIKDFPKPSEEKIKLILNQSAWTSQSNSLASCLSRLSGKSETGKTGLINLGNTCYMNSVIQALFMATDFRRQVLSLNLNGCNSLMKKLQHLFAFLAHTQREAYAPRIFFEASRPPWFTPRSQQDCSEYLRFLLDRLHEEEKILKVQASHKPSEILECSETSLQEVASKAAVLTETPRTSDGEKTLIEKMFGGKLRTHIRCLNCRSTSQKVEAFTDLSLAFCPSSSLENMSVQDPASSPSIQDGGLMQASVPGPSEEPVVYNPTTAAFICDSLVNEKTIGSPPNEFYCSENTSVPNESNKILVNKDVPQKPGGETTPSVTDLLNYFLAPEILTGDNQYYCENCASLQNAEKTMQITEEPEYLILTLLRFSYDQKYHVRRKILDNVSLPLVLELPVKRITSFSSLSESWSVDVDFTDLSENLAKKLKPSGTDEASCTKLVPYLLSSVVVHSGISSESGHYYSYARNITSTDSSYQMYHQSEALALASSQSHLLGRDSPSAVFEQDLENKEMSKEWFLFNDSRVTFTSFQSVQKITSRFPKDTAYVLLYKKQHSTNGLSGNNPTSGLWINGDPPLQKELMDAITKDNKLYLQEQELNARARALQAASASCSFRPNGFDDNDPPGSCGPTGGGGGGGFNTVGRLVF
Procedure, shortened: as §1

[4] = target: T3, USP39 (UniProt Q53GS9)
T3 sequence (whole entry): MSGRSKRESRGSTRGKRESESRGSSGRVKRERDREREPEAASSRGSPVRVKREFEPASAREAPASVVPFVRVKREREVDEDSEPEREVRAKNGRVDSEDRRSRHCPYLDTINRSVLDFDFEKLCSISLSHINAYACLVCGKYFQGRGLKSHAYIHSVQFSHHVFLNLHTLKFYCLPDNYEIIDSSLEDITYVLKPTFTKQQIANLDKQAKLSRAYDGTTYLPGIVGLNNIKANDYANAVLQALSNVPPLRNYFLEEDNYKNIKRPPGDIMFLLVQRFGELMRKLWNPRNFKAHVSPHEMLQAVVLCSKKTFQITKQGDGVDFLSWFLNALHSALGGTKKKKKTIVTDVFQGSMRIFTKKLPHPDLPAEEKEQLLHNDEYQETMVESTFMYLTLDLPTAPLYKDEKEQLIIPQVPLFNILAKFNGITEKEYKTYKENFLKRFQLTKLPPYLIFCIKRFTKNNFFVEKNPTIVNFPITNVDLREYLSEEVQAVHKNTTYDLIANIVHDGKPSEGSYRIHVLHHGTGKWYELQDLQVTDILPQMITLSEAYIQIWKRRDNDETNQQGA
Procedure, shortened: as §1

[5] = target: T4, USP4 (UniProt Q13107)
T4 sequence (whole entry): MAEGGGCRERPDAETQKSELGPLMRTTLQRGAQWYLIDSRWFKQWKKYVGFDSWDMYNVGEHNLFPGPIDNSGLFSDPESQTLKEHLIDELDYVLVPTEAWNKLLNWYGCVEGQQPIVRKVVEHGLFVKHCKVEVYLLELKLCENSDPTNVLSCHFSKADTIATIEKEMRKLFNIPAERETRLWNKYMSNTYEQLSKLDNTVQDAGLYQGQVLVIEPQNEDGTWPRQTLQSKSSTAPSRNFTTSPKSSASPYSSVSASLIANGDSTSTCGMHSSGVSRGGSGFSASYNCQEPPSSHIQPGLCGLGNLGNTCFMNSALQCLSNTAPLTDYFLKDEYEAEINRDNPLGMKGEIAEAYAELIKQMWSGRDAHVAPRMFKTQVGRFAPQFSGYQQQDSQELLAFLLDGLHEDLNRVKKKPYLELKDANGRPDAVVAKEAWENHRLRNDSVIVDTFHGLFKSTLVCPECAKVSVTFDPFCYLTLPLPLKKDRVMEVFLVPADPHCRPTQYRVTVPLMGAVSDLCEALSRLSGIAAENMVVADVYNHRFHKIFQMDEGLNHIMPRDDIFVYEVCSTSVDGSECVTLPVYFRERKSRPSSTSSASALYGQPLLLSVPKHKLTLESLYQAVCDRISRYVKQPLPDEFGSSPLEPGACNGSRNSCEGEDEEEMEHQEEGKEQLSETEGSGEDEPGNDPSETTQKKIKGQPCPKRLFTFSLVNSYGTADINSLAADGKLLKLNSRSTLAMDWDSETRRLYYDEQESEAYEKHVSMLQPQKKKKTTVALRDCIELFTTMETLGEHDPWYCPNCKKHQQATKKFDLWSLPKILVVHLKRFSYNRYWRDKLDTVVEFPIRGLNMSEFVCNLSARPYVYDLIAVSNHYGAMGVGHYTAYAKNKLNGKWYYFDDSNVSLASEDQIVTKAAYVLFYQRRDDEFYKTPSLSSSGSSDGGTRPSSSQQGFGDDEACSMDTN
Procedure, shortened: as §1

Measured: log2 ratio of Biotin-Ahx-Ub-VS probe labelling

O=C(CCl)N1CCC(C(=O)N2CCCCCC2)CC1
inactive: [1] -0.0554 | [2] -0.258 | [3] -0.135 | [4] -0.143 | [5] 0.128
